# This excerpt belongs to a sample that is enriched for the strongest signals.
# Assays:
# Assay in all cases: glycan array binding signal (z-score within array); higher = stronger binding
# Conditions in all cases: glycan notation: IUPAC condensed, linker removed
# [1] = target: Fuc(a1-2)Gal(b1-3)GlcNAc(b1-2)Man(a1-3)[Fuc(a1-2)Gal(b1-3)GlcNAc(b1-2)Man(a1-6)]Man(b1-4)GlcNAc(b1-4)[Fuc(a1-6)]GlcNAc
# Outline: (§1)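 Columns mapping to the same glycan were averaged after glycan names were converted to IUPAC-condensed notation. The data come from 3228 arrays in the Consortium for Functional Glycomics database, limited to those with an available protein sequence. Binding is reported as a within-array Z-score averaged across arrays of one protein sequence and across linkers.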
# [2] = target: Fuc(a1-2)Gal(b1-3)GlcNAc(b1-3)[Fuc(a1-2)Gal(b1-3)GlcNAc(b1-6)]GalNAc
# Outline: as §1
# [3] = target: Fuc(a1-2)Gal(b1-3)GlcNAc(b1-3)[Gal(b1-4)GlcNAc(b1-6)]Gal(b1-4)Glc
# Outline: as §1
# [4] = target: Fuc(a1-2)Gal(b1-3)GlcNAc(b1-3)[Neu5Ac(a2-6)Gal(b1-4)GlcNAc(b1-6)]Gal(b1-4)Glc
# Outline: as §1
# [5] = target: Fuc(a1-2)Gal(b1-3)[Fuc(a1-4)]GlcNAc(b1-2)Man(a1-3)[Fuc(a1-2)Gal(b1-3)[Fuc(a1-4)]GlcNAc(b1-2)Man(a1-3)]Man(b1-4)GlcNAc(b1-4)GlcNAc
# Outline: as §1
# [6] = target: Fuc(a1-2)Gal(b1-4)[Fuc(a1-3)]GlcNAc(b1-3)[Neu5Ac(a2-6)Gal(b1-4)GlcNAc(b1-6)]Gal(b1-4)Glc
# Outline: as §1
# [7] = target: Fuc(a1-2)[Gal(a1-3)]Gal(b1-3)GalNAc(b1-3)Gal(a1-4)Gal(b1-4)Glc
# Outline: as §1
# [8] = target: Fuc(a1-2)[Gal(a1-3)]Gal(b1-4)GlcNAc(b1-2)Man(a1-3)[Fuc(a1-2)[Gal(a1-3)]Gal(b1-4)GlcNAc(b1-2)Man(a1-6)]Man(b1-4)GlcNAc(b1-4)GlcNAc
# Outline: as §1
# [9] = target: Fuc(a1-2)[Gal(a1-3)]Gal(b1-4)GlcNAc(b1-3)[Fuc(a1-2)[Gal(a1-3)]Gal(b1-4)GlcNAc(b1-6)]GalNAc
# Outline: as §1
# [10] = target: Fuc(a1-2)[GalNAc(a1-3)]Gal(b1-4)GlcNAc(b1-2)Man
# Outline: as §1
# [11] = target: Fuc(a1-2)[GalNAc(a1-3)]Gal(b1-4)GlcNAc(b1-3)Gal(b1-4)GlcNAc(b1-3)Gal(b1-4)GlcNAc
# Outline: as §1
# [12] = target: Fuc(a1-3)[Gal(b1-4)]GlcNAc(b1-2)Man
# Outline: as §1
# [13] = target: Fuc(a1-3)[Gal(b1-4)]GlcNAc(b1-2)Man(a1-3)[Fuc(a1-3)[Gal(b1-4)]GlcNAc(b1-2)Man(a1-6)]Man(b1-4)GlcNAc(b1-4)[Fuc(a1-6)]GlcNAc
# Outline: as §1
# [14] = target: Fuc(a1-3)[Gal(b1-4)]GlcNAc(b1-3)Gal(b1-3)[Fuc(a1-4)]GlcNAc
# Outline: as §1
# [15] = target: Fuc(a1-3)[Gal3S(b1-4)]Glc
# Outline: as §1
# Gal(a1-2)Gal = target: Gal(a1-2)Gal
# Outline: as §1
# [16] = target: Gal(a1-3)Gal(b1-3)GlcNAc(b1-2)Man(a1-3)[Gal(a1-3)Gal(b1-3)GlcNAc(b1-2)Man(a1-6)]Man(b1-4)GlcNAc(b1-4)GlcNAc
# Outline: as §1
# [17] = target: Gal(a1-3)Gal(b1-3)GlcNAc(b1-6)GalNAc
# Outline: as §1
# Gal(b1-3)GalNAc(b1-3)Gal = target: Gal(b1-3)GalNAc(b1-3)Gal
# Outline: as §1
# [18] = target: Gal(b1-3)GlcNAc(b1-2)Man(a1-3)[Gal(b1-3)GlcNAc(b1-2)Man(a1-6)]Man(b1-4)GlcNAc(b1-4)[Fuc(a1-6)]GlcNAc
# Outline: as §1
# [19] = target: Gal(b1-3)GlcNAc(b1-3)Gal(b1-4)GlcNAc
# Outline: as §1
# [20] = target: Gal(b1-3)GlcNAc(b1-6)[Gal(b1-3)]GalNAc
# Outline: as §1
# Gal(b1-3)GlcNAc6S = target: Gal(b1-3)GlcNAc6S
# Outline: as §1
# [21] = target: Gal(b1-4)GalNAc(a1-3)[Fuc(a1-2)]Gal(b1-4)GlcNAc
# Outline: as §1
# [22] = target: Gal(b1-4)GlcNAc(b1-2)Man(a1-3)[Gal(b1-4)GlcNAc(b1-2)Man(a1-6)]Man(b1-4)GlcNAc(b1-4)[Fuc(a1-6)]GlcNAc
# Outline: as §1
# [23] = target: Gal(b1-4)GlcNAc(b1-2)Man(a1-3)[Man(a1-6)]Man(b1-4)GlcNAc(b1-4)GlcNAc
# Outline: as §1
# [24] = target: Gal(b1-4)GlcNAc(b1-3)Gal(b1-3)GlcNAc
# Outline: as §1
# [25] = target: Gal(b1-4)GlcNAc(b1-3)Gal(b1-4)GlcNAc(b1-3)Gal(b1-4)GlcNAc(b1-2)Man(a1-3)[Gal(b1-4)GlcNAc(b1-3)Gal(b1-4)GlcNAc(b1-3)Gal(b1-4)GlcNAc(b1-2)Man(a1-6)]Man(b1-4)GlcNAc(b1-4)[Fuc(a1-6)]GlcNAc
# Outline: as §1
binder,measurement,setting,value
GS7807G-bfa-506-18-506 (Bacteroides fragilis) (protein) ASCDKFDEINTDPDATTKVTSSLLATGLLLDITSSSASKSFIYDELLAKQMAWGESMEDYQYNVFGRSGFGGYTTLINAQKMVESVSDDNVNAYDGLAHFIKAYKIFYMSMEMGDLPYEEALQGELGLVRPKYNTQKEVMNFILSDLETAYELFSTAKDFDGDPILGGSISKWKKATTAFQLKVLMHLSKKESDADLKVKERFARIVASGSLMESNEDNLQMKYADKANTVYPFHNTNTKHAGYAMLSTMLIDKFKATGDIRMFYYAKPAKAKLNEGVTADSWDAYIGTDPSLPFEQIEKAYATEQYSGFNARYTDYPSGEPVVRLGYAEQNFILAEAAVRGWISGDASAYYKKAIRAHMEFIASNTPDEEVYHHGHPITEEAIAAFLETPAIQLSGEKEEDIEKILTQRYLASFMQHPYDVYYDYRRTGYPVLPINPATNRNTMNDRLPMRWMYPKSESDYNLEHQNEALERQFGGVDDVNKLMWILQ,glycan array binding signal (z-score),[1],0.142
same,glycan array binding signal (z-score),[2],3.91
same,glycan array binding signal (z-score),[3],0.516
same,glycan array binding signal (z-score),[4],-0.857
same,glycan array binding signal (z-score),[5],0.421
same,glycan array binding signal (z-score),[6],-0.781
same,glycan array binding signal (z-score),[7],-0.536
same,glycan array binding signal (z-score),[8],3.93
same,glycan array binding signal (z-score),[9],0.293
same,glycan array binding signal (z-score),[10],-0.111
same,glycan array binding signal (z-score),[11],-0.91
same,glycan array binding signal (z-score),[12],0.315
same,glycan array binding signal (z-score),[13],1.51
same,glycan array binding signal (z-score),[14],-0.716
same,glycan array binding signal (z-score),[15],-0.945
same,glycan array binding signal (z-score),Gal(a1-2)Gal,-0.863
same,glycan array binding signal (z-score),[16],4.66
same,glycan array binding signal (z-score),[17],1.31
same,glycan array binding signal (z-score),Gal(b1-3)GalNAc(b1-3)Gal,-0.588
same,glycan array binding signal (z-score),[18],2.73
same,glycan array binding signal (z-score),[19],-0.493
same,glycan array binding signal (z-score),[20],-0.028
same,glycan array binding signal (z-score),Gal(b1-3)GlcNAc6S,0.702
same,glycan array binding signal (z-score),[21],-0.448
same,glycan array binding signal (z-score),[22],2.53
same,glycan array binding signal (z-score),[23],1.4
same,glycan array binding signal (z-score),[24],0.201
same,glycan array binding signal (z-score),[25],5.99
